Measured values: the supplement of paper PMC13380429

Test system: Vero E6 infected with SARS-CoV-2
Experiment: inhibition of SARS-CoV-2 cytopathic effect; higher = more antiviral protection, active = above 15
Settings: 48 h

Measured: inhibition of SARS-CoV-2 cytopathic effect

Cc1cn2c(N)c(Cl)cc(C(=O)NCC3CCN(CC(C)C)CC3)c2n1
inactive: 1 nM 2.35% | 8.33 nM 1.24% | 100 nM 2.96% | 833.33 nM 3.33% | 10000 nM 0.75%

OC[C@@H](O)[C@H]1O[C@@H]2O[C@H](C(Cl)(Cl)Cl)O[C@@H]2[C@H]1O [chloralose]
inactive: 1 nM 1.75% | 8.33 nM 3.01% | 100 nM 2.94% | 833.33 nM -0.88% | 10000 nM -0.85%

N#Cc1cccc(-c2c[nH]c3ncnc(N4CCOCC4)c23)c1
inactive: 1 nM -1.16% | 8.33 nM -0.52% | 100 nM -2.71% | 833.33 nM -0.07% | 10000 nM -2.14%
